Test results published in the supplement of paper PMC3334620.
Whole data set: some 33,000 sequences, median “E-score (-0.5 to 0.5)” near -0.054, cut for the highest 2% near 0.39. The list comes from a sample in which the highest values are over-represented; it also holds similar and randomly drawn sequences.

biological target: Ylr278c (UniProt Q05854); assay: PBM E-score (8-mer binding enrichment) (E-score (-0.5 to 0.5)); higher = stronger / more preferred TF binding; details: protein concentration: 200 nM; construct: GST-DNA-binding domain
Chain of UniProt Q05854 (Q05854 whole entry, the tested form may be a part): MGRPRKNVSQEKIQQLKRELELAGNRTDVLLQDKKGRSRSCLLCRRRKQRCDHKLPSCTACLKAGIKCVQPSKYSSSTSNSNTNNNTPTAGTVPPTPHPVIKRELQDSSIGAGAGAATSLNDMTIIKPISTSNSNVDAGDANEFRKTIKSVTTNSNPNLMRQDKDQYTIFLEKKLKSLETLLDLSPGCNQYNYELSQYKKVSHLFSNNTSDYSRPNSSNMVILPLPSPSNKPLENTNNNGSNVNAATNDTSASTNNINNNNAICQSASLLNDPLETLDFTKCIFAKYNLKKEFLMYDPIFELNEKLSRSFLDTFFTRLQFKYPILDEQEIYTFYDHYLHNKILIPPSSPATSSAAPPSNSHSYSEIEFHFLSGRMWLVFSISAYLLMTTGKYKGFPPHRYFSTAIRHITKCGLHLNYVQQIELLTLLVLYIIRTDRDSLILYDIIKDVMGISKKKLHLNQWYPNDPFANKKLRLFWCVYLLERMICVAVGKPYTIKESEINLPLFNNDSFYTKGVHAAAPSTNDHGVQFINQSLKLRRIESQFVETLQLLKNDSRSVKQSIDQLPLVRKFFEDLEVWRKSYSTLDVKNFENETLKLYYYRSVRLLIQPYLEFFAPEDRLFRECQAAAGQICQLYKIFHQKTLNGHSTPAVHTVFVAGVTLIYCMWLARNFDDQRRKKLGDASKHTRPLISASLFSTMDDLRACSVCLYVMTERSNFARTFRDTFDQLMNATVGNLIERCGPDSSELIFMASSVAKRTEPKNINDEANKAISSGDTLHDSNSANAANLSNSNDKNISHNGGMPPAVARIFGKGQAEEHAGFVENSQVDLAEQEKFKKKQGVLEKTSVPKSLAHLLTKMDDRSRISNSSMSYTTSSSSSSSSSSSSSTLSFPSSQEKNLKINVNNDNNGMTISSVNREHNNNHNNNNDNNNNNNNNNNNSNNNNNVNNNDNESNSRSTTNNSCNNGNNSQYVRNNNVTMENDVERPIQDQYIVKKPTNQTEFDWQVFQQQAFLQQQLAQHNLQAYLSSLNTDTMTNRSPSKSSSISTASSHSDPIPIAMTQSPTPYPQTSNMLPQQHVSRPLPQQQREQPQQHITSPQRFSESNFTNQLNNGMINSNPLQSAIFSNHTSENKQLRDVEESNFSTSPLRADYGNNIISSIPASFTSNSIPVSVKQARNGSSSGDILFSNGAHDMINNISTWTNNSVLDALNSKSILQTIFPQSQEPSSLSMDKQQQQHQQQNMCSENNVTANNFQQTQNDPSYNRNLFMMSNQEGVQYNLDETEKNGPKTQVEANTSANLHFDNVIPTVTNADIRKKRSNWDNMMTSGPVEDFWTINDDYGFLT
Procedure, shortened: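 Universal all-10-mer Agilent arrays, double-stranded by primer extension on fresh or once-stripped slides, were probed with about 100-200 nM GST-tagged yeast transcription factors made by PURExpress. Fluorescent anti-GST detected bound protein, and masliner normalised the scans. E-scores from the Universal PBM Analysis Suite were given to each ungapped eight-base word pooled with its reverse complement.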

Point of comparison: CACCGGAA, “PBM E-score” value 0.427. Against it:
- AAGAAAGA — lower, -0.0469
- ATGCTAGC — lower, 0.00697
- CACCGGCG — lower, 0.383
- CACCGGAC — higher, 0.439
- CACCGGAG — higher, 0.443
- CACCGGGA — lower, 0.352
- CACCGGTA — lower, 0.297
- CACCGGTG — lower, 0.306
- GACCGGAC — lower, 0.383
- GACCGGAA — lower, 0.389
- CACCGGCC — lower, 0.273
- GACCGGTA — lower, 0.0914
- GACCGGGA — lower, 0.359
- ATACGATA — lower, -0.118
- ACGGGGGA — lower, 0.0207
- ACTCCATC — lower, 0.275
- ATGCACAC — lower, -0.153
- CCATCAGC — lower, -0.0147
- GGGGTCAC — lower, -0.0137
- GTCTTACA — lower, -0.252
- GCAGGTCA — lower, -0.134
- ACCAGTGC — lower, -0.264
- AACCGGAA — lower, 0.391
- AACCGCAG — lower, -0.0582
- AACCGGCA — lower, 0.215
- TACCGGGA — lower, 0.381
- AACCGGAG — higher, 0.48
- AACCGGTG — lower, 0.282
- TACCGGTA — lower, 0.246
- TACCGGAA — lower, 0.397
- AACCGCAC — lower, -0.0338
- AACCGGAT — lower, 0.367
- AACCGGAC — lower, 0.414
- AAACGGAC — lower, 0.197
- ACAGTGAG — lower, -0.301
- GAGAGTTA — lower, -0.158
- CGCAACAC — lower, 0.111
- ATTCAAGG — lower, -0.282
- GCTTTCCA — lower, -0.0584
- CCTTAGAG — lower, -0.172
- GGTCCAAA — lower, 0.0394
- CGTCCGAC — lower, 0.243
- TGTCCTAA — lower, -0.233
- GGTCCGAA — higher, 0.439
- GGTCCAAC — lower, 0.00905
- TGTCCGAA — lower, 0.407
- CGTCCGAA — lower, 0.352
- TGTCCAAA — lower, -0.0727
- GGTCCGAC — lower, 0.39
- AAACCCAA — lower, 0.0205
- AACGGGCA — lower, -0.0928
- TCCTCAGA — lower, 0.0167
- CGTGAGTC — lower, -0.141
- CAACTTCC — lower, 0.22
- GTAGCGAC — lower, -0.186
- GCGTTCGA — lower, -0.11
- GTTTCCGA — lower, 0.369
- CTTTCCGC — lower, 0.332
- ACTTCCGA — lower, 0.378
- ATTTCCGG — higher, 0.475
- ATTTCCCC — lower, 0.127
- ACTTCCGC — lower, 0.342
- CTTTCCGA — lower, 0.354
- ACTTCCGG — higher, 0.435
- ATTTCCTG — lower, 0.0615
- ATTTCCGA — higher, 0.446
- ATTTCCGC — lower, 0.397
- ATTTCCAG — lower, 0.0814
- ACACATCA — lower, 0.0404
- CCACTGAA — lower, 0.0461
- GTCAAGAC — lower, -0.133
- GAGCTGGA — lower, 0.0426
- TAAGGACA — lower, -0.156
- CTATCTGA — lower, -0.328
- GGTTCGCA — lower, 0.0401
- AGTTCGGA — lower, 0.391
- GGTTCGAA — lower, 0.0257
- CGTTCGTA — lower, 0.0114
- GGTTCGGA — lower, 0.42
- CGTTCGGA — lower, 0.41
- AGTTCGGG — lower, 0.281
- CGTTCGGC — lower, 0.235
- AGTTCGGC — lower, 0.185
- AAGAGACT — lower, -0.101
- AAATCTGA — lower, -0.0879
- TAGTACGA — lower, -0.0816
- AGGAGTAC — lower, -0.136
- AGGAGTAA — lower, 0.0423
- CGGAGTAA — higher, 0.468
- CGGAGTAG — higher, 0.465
- GGGAGTAA — lower, 0.0663
- AGGAGTAG — lower, -0.00627
- CGGAGTAC — higher, 0.462
- GGGAGTAC — lower, 0.0396
- CCGAGTAG — lower, 0.197
- GAACAGAA — lower, -0.0459
- ACTTCAAC — lower, -0.0372
- GAGTGAGC — lower, -0.125
- AATAGATT — lower, -0.0366
- AAGGGCTA — lower, -0.124
- CCAGATGG — lower, -0.0985
- GTATGGCA — lower, -0.204
- GAGCCGCA — lower, 0.0873
- GAGCCGGC — lower, 0.325
- AAGCCGGA — lower, 0.417
- TAGCCGAA — lower, 0.141
- CAGCCGGA — higher, 0.434
- AAGCCGGT — lower, 0.333
- CAGCCGGG — lower, 0.166
- TAGCCGCA — lower, 0.041
- CAGCCGGC — lower, 0.296
- AAGCCGGC — lower, 0.372
- TAGCCGGA — lower, 0.42
- GAGCCGGA — lower, 0.407
- AGCCGCAT — lower, 0.105
- CCCCGTGC — lower, 0.295
- AAACCCTC — lower, -0.0128
- CAGAGGAC — lower, -0.187
- CCGGGAAG — lower, 0.334
- CAGTGATC — lower, -0.0716
- CTCGACCA — lower, -0.232
- CGCATAAC — lower, -0.0515
- ATAGCGAA — lower, -0.144
- ATACACAT — lower, -0.212
- TTCCGGAA — higher, 0.467
- GTCCGGAA — higher, 0.44
- GTACGGAA — lower, 0.31
- TTCAGGAA — lower, -0.0794
- ATGCGGAA — lower, 0.383
- ATCCGTAA — lower, 0.155
- ATCCGGAT — higher, 0.452
- ATCAGGAT — lower, -0.018
- ATCCGCAT — lower, 0.263
- TTACGGAA — lower, 0.283
- GTGCGGAA — lower, 0.265
- ATCCGGAA — higher, 0.432
- AATTGCAC — lower, -0.054
- CATCGCAA — lower, -0.28
- GGTTTCAC — lower, 0.0826
- TACGCATA — lower, -0.0249
- ATCCGTAG — lower, 0.134
- GTACGGAC — lower, 0.249
- ATCCGTAC — lower, 0.112
- GTCCGGAC — higher, 0.455
- CTCCGGAC — higher, 0.477
- GTCAGGAC — lower, -0.266
- CTGCGGAC — lower, 0.221
- ATCCGGAC — lower, 0.424
- ATACGGAC — lower, 0.242
- CTCAGGAC — lower, -0.159
- ATCCGGAG — higher, 0.486
- ATCAGGAG — lower, -0.02
- ATGCAGAA — lower, -0.16
- AGAGATTG — lower, -0.112
- AGCTGGTG — lower, -0.109
- AATTTGGC — lower, -0.131
- ACCCTTCG — lower, 0.0769
- ATGCGATA — lower, -0.0857
- GTACCAGA — lower, -0.28
- ATGCTACG — lower, -0.0841
- TAGTAGCA — lower, -0.0836
- CGAGGTCC — lower, 0.333
- ATGCGGAG — lower, 0.385
- CTCCGGAG — higher, 0.481
- CTCAGGAG — lower, -0.171
- CTCCGGAA — higher, 0.479
- CTGCGGAA — lower, 0.214
- CTCAGGAA — lower, -0.0459
- CTAACAAC — lower, -0.0734
- CCGCTGCA — lower, 0.0719
- CATGCTCA — lower, -0.115
